Among all 5,500 compounds or so, about 2,000 (36%) were called active. Inconclusive results (about 18%) are left out. The list shows a part of the results. Values without a mark were called inactive. Rule as the data show it: active = normalized growth mostly below about 0.91 (no sharp cut-off); inconclusive = no clear call, values can overlap the other calls; inactive = mostly above about 0.92.
Experiment: chemical genetic growth profiling, strain panel (AID 1159580);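 also: tested at 20 µM; growth read once vehicle control cultures reached saturation at 30 °C; 1 = growth at the plate median or of vehicle wells; lower values mean less growth of the strain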
Conditions: S. cerevisiae deletion strains, growth OD

With `O=C1Nc2ccccc2/C1=C/c1ccc(Oc2ccccc2)nc1` the normalized growth (locus YAR019C, strain CDC15, hits give low values) was 0.965, the normalized growth (locus YBL105C, strain PKC1, hits give low values) was 0.959 and the normalized growth (locus YBR135W, strain CKS1, hits give low values) was 0.957. For the same molecule, the normalized growth (locus YBR136W, strain MEC1, hits give low values) was 0.975, the normalized growth (locus YBR160W, strain CDC28, hits give low values) was 0.962 and the normalized growth (locus YDL017W, strain CDC7, hits give low values) was 0.973. It also gave a normalized growth (locus YDL028C, strain MPS1, hits give low values) of 0.966, a normalized growth (locus YDL101C, strain DUN1, hits give low values) of 0.96 and a normalized growth (locus YDL108W, strain KIN28, hits give low values) of 0.967. The normalized growth (locus YDL132W, strain cdc53, hits give low values) was 0.962, the normalized growth (locus YDL214C, strain PRR2, hits give low values) was 0.866 and the normalized growth (locus YDR052C, strain DBF4, hits give low values) was 0.98. For the same molecule, the normalized growth (locus YDR054C, strain cdc34, hits give low values) was 0.948, the normalized growth (locus YDR226W, strain ADK1, hits give low values) was 0.96 and the normalized growth (locus YDR477W, strain SNF1, hits give low values) was 0.874. The normalized growth (locus YER123W, strain YCK3, hits give low values) was 0.885, the normalized growth (locus YER133W, strain GLC7, hits give low values) was 0.898 and the normalized growth (locus YFL009W, strain cdc4, hits give low values) was 0.959. For the same molecule, the normalized growth (locus YFL029C, strain CAK1, hits give low values) was 0.975, the normalized growth (locus YFR003C, strain YPI1, hits give low values) was 0.964 and the normalized growth (locus YFR019W, strain FAB1, hits give low values) was 0.95. The normalized growth (locus YFR028C, strain CDC14, hits give low values) was 0.959, the normalized growth (locus YGR040W, strain KSS1, hits give low values) was 0.892 and the normalized growth (locus YGR052W, strain FMP48, hits give low values) was 0.844. For the same molecule, the normalized growth (locus YGR092W, strain DBF2, hits give low values) was 0.803, the normalized growth (locus YHR030C, strain SLT2, hits give low values) was 0.615 (active) and the normalized growth (locus YHR079C, strain IRE1, hits give low values) was 0.836. The normalized growth (locus YHR082C, strain KSP1, hits give low values) was 0.82, the normalized growth (locus YHR205W, strain SCH9, hits give low values) was 0.788 and the normalized growth (locus YIL147C, strain SLN1, hits give low values) was 0.947. For the same molecule, the normalized growth (locus YJL095W, strain BCK1, hits give low values) was 0.835, the normalized growth (locus YJL128C, strain PBS2, hits give low values) was 0.877 and the normalized growth (locus YJL157C, strain FAR1, hits give low values) was 0.891. For the same molecule, the normalized growth (locus YJR016C, strain ILV3, hits give low values) was 0.967, the normalized growth (locus YJR066W, strain TOR1 (second series), hits give low values) was 0.851 and the normalized growth (locus YJR066W, strain TOR1, hits give low values) was 0.775. The normalized growth (locus YKL048C, strain ELM1, hits give low values) was 0.894, the normalized growth (locus YKL067W, strain YNK1, hits give low values) was 0.857 and the normalized growth (locus YKL101W, strain HSL1, hits give low values) was 0.879. For the same molecule, the normalized growth (locus YKL193C, strain SDS22, hits give low values) was 0.959, the normalized growth (locus YKL203C, strain TOR2, hits give low values) was 0.944 and the normalized growth (locus YLR113W, strain HOG1, hits give low values) was 0.846 (active). For the same molecule, the normalized growth (locus YLR133W, strain CKI1, hits give low values) was 0.86, the normalized growth (locus YLR403W, strain SFP1, hits give low values) was 0.826 and the normalized growth (locus YML070W, strain DAK1, hits give low values) was 0.915. The normalized growth (locus YMR001C, strain CDC5, hits give low values) was 0.967, the normalized growth (locus YMR205C, strain PFK2 (second series), hits give low values) was 0.889 and the normalized growth (locus YMR277W, strain FCP1, hits give low values) was 0.95. For the same molecule, the normalized growth (locus YNL006W, strain LST8, hits give low values) was 0.975, the normalized growth (locus YNL020C, strain ARK1, hits give low values) was 0.869 and the normalized growth (locus YNL161W, strain CBK1, hits give low values) was 0.976. The normalized growth (locus YNL183C, strain NPR1, hits give low values) was 0.811, the normalized growth (locus YNL207W, strain RIO2, hits give low values) was 0.962 and the normalized growth (locus YNL222W, strain SSU72, hits give low values) was 0.956. The normalized growth (locus YNL307C, strain MCK1 (second series), hits give low values) was 0.843, the normalized growth (locus YOL078W, strain AVO1, hits give low values) was 0.962 and the normalized growth (locus YOL136C, strain PFK27, hits give low values) was 0.897. For the same molecule, the normalized growth (locus YOR061W, strain CKA2, hits give low values) was 0.843, the normalized growth (locus YOR119C, strain RIO1, hits give low values) was 0.867 and the normalized growth (locus YOR231W, strain MKK1, hits give low values) was 0.858. The normalized growth (locus YOR329C, strain SCD5, hits give low values) was 0.967, the normalized growth (locus YPL031C, strain PHO85, hits give low values) was 0.858 and the normalized growth (locus YPL153C, strain RAD53, hits give low values) was 0.845. For the same molecule, the normalized growth (locus YPL204W, strain HRR25, hits give low values) was 0.847, the normalized growth (locus YPL209C, strain IPL1, hits give low values) was 0.971 and the normalized growth (locus YPL256C, strain CLN2, hits give low values) was 0.859 (active). The normalized growth (locus YPR025C, strain CCL1, hits give low values) was 0.956, the normalized growth (locus YPR106W, strain ISR1, hits give low values) was 0.957 and the normalized growth (locus YPR111W, strain DBF20, hits give low values) was 0.945. The normalized growth (strain NNK1, hits give low values) was 0.971 and the normalized growth (strain TSCII, hits give low values) was 0.965.
